Screening results as filed in PubChem BioAssay.
Pf apPOL inh = Pf-apPOL inhibitors, biochemical, fluorescence; Recombinant Pf-apPOL, molecular beacon fluorescence, 1.5 h; inhibition, % at 10 µM; 0.25% of 210,000 active; AID 1794808, 2022
mHTT-CaM PPI inh = mutant huntingtin-calmodulin interaction inhibitors – biochemical, AlphaScreen, primary screen. inhibition, % at 15 µM. P42858. AlphaScreen His-mHTT/GST-CaM binding, luminescence. 3.6% of 190,000 active;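 note: 0% = both proteins with DMSO and 100% = one protein alone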
* = called active by the depositor; . = no result shown. Only some compounds are listed: those with a hit (about 3.6% of all), similar ones and a draw of the others. Cut-off read from the data, not from the text of the source: active = inhibition above about 50%; inactive = the rest.

SMILES	Pf apPOL inh	mHTT-CaM PPI inh
O=C1CSC(c2cc3c(cc2[N+](=O)[O-])OCO3)N1c1ccccc1 (stereo not drawn)	-3	18
COc1ccc(Cl)cc1NC(=O)N1CCC(N2CCN(Cc3ccccc3)C2=O)CC1	-8	17
COc1ccc2c(c1)c1c3n2CCNC3CCC1 (stereo not drawn)	13	10
CN1CCN(Cc2cncc(-c3cc4ccccc4s3)c2)CC1	-1	55*
CC1CCc2cc(F)cc3c(O)c(C(=O)Nc4ncccc4O)c(=O)n1c23 (stereo not drawn)	-85	22
CCOc1ccc(-c2nc3s/c(=C\c4ccccc4Cl)c(=O)n3n2)cc1	7	1
O=C(NCc1cccnc1)c1cccc(CN2C(=O)CSc3ccccc32)c1	3	92*
CCc1nc(-c2ccc(C(=O)N3CCN(c4ccccc4)CC3)cc2)cs1	-3	10
Cc1c(C(=O)N2CCN(c3ccc(F)cc3)CC2)sc2nc(-c3ccccc3)cn12	-2	0
O=C(CCSc1ccccc1)N1CC(c2nc(-c3cccc(Cl)c3)no2)C1	-19	67*
Cc1ccccc1Nc1nccc(C2CCCN(C(=O)c3ccco3)C2)n1 (stereo not drawn)	-4	21
Cc1onc(-c2ccccc2)c1C(=O)NNC(=O)c1nc(-c2cccs2)no1	-3	.
Cc1cc(NC(=O)CN2CCc3ccccc3C2C(=O)N2CCCCC2)ccc1F (stereo not drawn)	-1	2
COc1cc(NC(=O)C2CC2c2ccccc2)c(OC)cc1Cl (stereo not drawn)	-11	-64
C=CCOc1ccc(/C=C2\SC(=N)N(c3nccs3)C2=O)cc1OCC	-79	74*
CC(C)n1c(=O)c(N2CCN(C(=O)c3ccccc3)CC2)nc2ccncc21	-4	8
O=C1NC(=O)/C(=C/c2cccc(Br)c2)S1	0	-2
CCN(C)c1nc(-c2cccc(F)c2F)c2c(N)n(-c3cccc(F)c3)nc2n1	-2	35
COc1ccc(NC(=O)CCOc2ccccc2)c(OC)c1	-138	2
CCN(CC)C(C)CN1c2ccccc2Sc2ccccc21 (stereo not drawn)	-3	.
COc1ccc(C(=O)N2CCCC(c3cccc(C(=O)NC4CCCCC4)c3)C2)cc1 (stereo not drawn)	0	21
Cc1cccc(Oc2cc(NC(=O)Cn3cnc([N+](=O)[O-])n3)cc([N+](=O)[O-])c2)c1	4	57*
Cc1ccc(C(=O)O)cc1-c1ccc(/C=C2/NC(=O)NC2=O)o1	0	15
O=C(COc1ccccc1Br)Nc1ccc([N+](=O)[O-])cc1	-4	0
N#C/C(=C\c1ccc(-c2ccccc2[N+](=O)[O-])o1)c1nn(CCO)c(N)c1C#N	-6	72*
SMILES	Pf apPOL inh	mHTT-CaM PPI inh
CCOCCCNC(=O)C1CCCN(c2cnn(C)c(=O)c2)C1 (stereo not drawn)	-7	-4
CC(NC(=O)C1CCN(c2cc(N3CCCC3)ncn2)CC1)c1ccc(F)cc1 (stereo not drawn)	-2	9
Cc1cc(Br)c(S(=O)(=O)C(C)(C)C)c(Br)c1	.	-9
COc1ccccc1NC(=O)CN1CCC(c2nc(-c3cccc(F)c3)no2)CC1	-3	0
COc1ccc(C(=O)Nc2ccc(Cl)c(-c3nc4ncccc4o3)c2)cc1[N+](=O)[O-]	-4	4
CCC(=O)N1CCN(c2nc3c(s2)CC(C(=O)NCc2cccc(F)c2)CC3)CC1 (stereo not drawn)	3	24
Cc1ccc(NC(NC(=O)c2cccc([N+](=O)[O-])c2)C(Cl)(Cl)Cl)c(C)c1 (stereo not drawn)	-2	62*
COc1ccc(C2C3CCCC=C3C(C#N)=C(N)C2(C#N)C#N)cc1 (stereo not drawn)	-1	23
Cc1nnsc1C(=O)NNS(C)(=O)=O	-8	.
CC(C)(C)N=C1Nc2ccccc2NC12CCCN(C(=O)NCc1ccco1)C2 (stereo not drawn)	4	30
CC1(C)C(C=C(Cl)Cl)C1C(=O)Nc1cccnc1 (stereo not drawn)	-4	-6
O=C(NC1CCc2[nH]c3ccc(Br)cc3c2C1)C1CC=CCC1 (stereo not drawn)	-8	98*
CN(Cc1ccccc1)Cc1ccc(O)cc1	-1	-4
CCn1c(SC)nnc1-c1nn(C)c2c1CN(C(=O)C1CCCC1)CC2	-4	-9
Cc1cc(C)cc(C(=O)N2CCC3(CC2)NC(=O)c2cc(C)ccc2N3C)c1	1	-7
CSc1nc2c(c(=O)[nH]1)C1(CCCCC1)Cc1ccccc1-2	1	-5
O=C1NC(=Nc2ccc(F)cc2)S/C1=C/c1ccc(O)c(O)c1	30	57*
COc1cc(C)c(CN2CCN(Cc3ccc4c(c3)OCO4)CC2)cc1C	-3	6
Cc1ccc(-n2nnnc2-c2nnnn2-c2ccc(C)cc2)cc1	5	-8
CC(=O)NC(c1ccccc1)c1cc([N+](=O)[O-])c2cccnc2c1O (stereo not drawn)	0	100*
